In PubChem BioAssay AID729 (The Scripps Research Institute Molecular Screening Center, 2007):
About 450 (0.46%) of roughly 97,000 compounds were called active. Rule as the data show it: active = activation above about 16%; inactive = the rest. For the sample, actives were picked, then their nearest neighbours and some compounds at random.

Each molecule was assayed against Sphingosine 1-phosphate receptor 2 (Homo sapiens) (UniProt O95136) (assay: S1P2 receptor agonists, primary screen, cell-based (AID 729;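 also: 0% = vehicle low control and 100% = maximal reference agonist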)). Settings: S1P2-expressing cell line, agonist reporter read-out; at 4.5 µM; hits give high values.
Sequence of Sphingosine 1-phosphate receptor 2 (Homo sapiens) (O95136 whole entry, looked up): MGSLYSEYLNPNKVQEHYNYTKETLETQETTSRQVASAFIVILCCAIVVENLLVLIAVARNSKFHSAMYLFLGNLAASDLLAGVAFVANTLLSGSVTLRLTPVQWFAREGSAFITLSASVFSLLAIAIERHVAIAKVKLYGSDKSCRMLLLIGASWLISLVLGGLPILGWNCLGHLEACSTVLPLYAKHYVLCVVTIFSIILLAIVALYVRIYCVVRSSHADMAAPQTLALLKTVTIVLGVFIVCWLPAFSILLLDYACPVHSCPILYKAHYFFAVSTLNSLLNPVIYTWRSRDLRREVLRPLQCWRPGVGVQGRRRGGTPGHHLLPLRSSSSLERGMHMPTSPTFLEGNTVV

activation, inactive:
CCOC(=O)c1nc(Nc2ccc(C(=O)OC)cc2)c2ccccc2n1 -2.78%, O=C(NC(C(=O)NCCN1CCOCC1)C12CC3CC(CC(C3)C1)C2)C1CCCCC1 (stereo not given) -4.77%, Cc1cc(C)c2nc(NC(=O)c3ccc4c(c3)OCO4)sc2c1 -8.01%, COc1ccc(/C=N/Nc2nc3ccccc3o2)cc1OC 1.35%, COc1ccc(/C=N/Nc2nc3ccccc3c(=O)[nH]2)cc1 -4.61%, CCOc1cc(C2C(C(=O)OC)=CN(C3CCCC3)C=C2C(=O)OC)cc(Br)c1O 7.13%, N#CCSc1nc2c(c(=O)n1Cc1ccccc1)C1(CCCC1)Cc1ccccc1-2 -7.66%, N/C(=N\OC(=O)CCC1CCCCC1)c1ccccn1 -3.14%, Cc1nc2ccc(C(=O)N3CCN(c4ccccc4)CC3)cc2s1 -0.32%, Cc1ccc(/C=N/NC(=O)C2=NNC(c3ccccc3)(c3ccccc3)C2)c(O)c1 2.35%, CN(C)CCNC(=O)Nc1cccc(Cl)c1Cl -3.84%, Fc1ccc(CNc2nc3ccccc3n3nnnc23)cc1 -7.16%, CC(C)(C)C(=O)Cn1c(NCCO)nc2ccccc21 0.17%, Cc1nn(CC(=O)Nc2nc3ccccc3s2)c(C)c1[N+](=O)[O-] -7.14%, Cc1cc(N=CC2=C(O)CCCC2=O)no1 -0.19%, COc1ccc(C2C(C(C)=O)=C(O)C(=O)N2c2nccs2)cc1 (stereo not given) -0.54%, O=C(Oc1ccc([N+](=O)[O-])cc1)c1ccc2ccccc2n1 -2.37%, Cc1ccc(S(=O)(=O)/N=C(/Nc2ccccn2)c2ccc(Cl)cc2)cc1 -4.9%, CCc1c(O)cc2n(c1=O)-c1ccccc1C2(C)C -1.15%, COc1cccc(N=c2oc3c(C)ncc(CO)c3cc2C(N)=O)c1 -4.4%, Cc1nnc(SCC(=O)Nc2ncc3c(n2)CC(C)(C)CC3=O)s1 -4.47%, CCCC1(C(=O)OCC)NC(c2ccc(N(C)C)cc2)C2C(=O)N(c3ccc4c(c3)OCCO4)C(=O)C21 (stereo not given) -0.77%, Cc1ccc(N2CCN(C3=NC(=O)/C(=C\c4cccs4)S3)CC2)cc1 -8.97%

activation, active:
Nc1nnc(SCCN2C(=O)c3ccccc3S2(=O)=O)s1 17.5%, CCN(CC)c1nc(-c2ccccc2)cc(C(F)(F)F)c1C#N 23.9%
